# In the library only some 0.97% were active in any assay of this set; here they are far more common.
# CCT modulator = cytosolic chaperonin activity modulation; purified chaperonin ATPase assay, HTRF ADP detection, 30 min; activity change, % (concentration not given with the values), hits read low; 360,000 compounds, 0.3% hits; in the data active means activity change below about -30%
#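 Enzyme 40 or 20 nM (batch-dependent) in Tris pH 7.4/KCl/MgCl2/DTT; cpd 76 uM single point; ATP 10 uM; 30 min 37 °C; Transcreener ADP HTRF detection, 30 min RT; ratio 665/615.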
# CtBP-E1A blk = CtBP/E1A binding inhibition; AlphaScreen GST-E1A/His-CtBP binding, 1536-well; hits give low values; activity change, % (test concentration not listed); 340,000 compounds, 0.49% hits; AID 651724
#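 In 5 uL wells, 23 nL compound meets equimolar GST-E1A and His-CtBP (5X stock 125 nM each) for 2 h, 37 °C. Beads (5X, 50 ug/mL) then 1 h, 37 °C, dark.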
# Eya2 phos inh = Eya2 (human) phosphatase inhibition | recombinant Eya2, OMFP fluorescence dephosphorylation (OMFP is methylfluorescein phosphate) | Potency, µM (titrated, usually from 76.9 µM), most hits filed as inhibitors | 330,000 compounds, 0.006% hits | AID 488837; active means well fitted inhibition curve with a large enough effect; inconclusive means small, poorly fitted or top-dose-only effect, or effect the other way
#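 Eya2 protein (added as 0.2 uM solution) was preincubated with compound for 10 min at ambient temperature in 50 mM HEPES pH 7.5, 50 mM NaCl, 5 uM MgCl2, 0.05% BSA, 1 mM DTT. OMFP (added at 50 uM) then reacted 10 min; fluorescence read at 485/525 nm.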
# Six1-Eya2 blk = blocks human Six1 binding to Eya2; Q15475+O00167; AlphaScreen GST-Six1/His-Eya2 binding, biochemical; hits give low values; activity change, % (test concentration not listed); 360,000 compounds, 0.56% hits
#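 AlphaScreen with GST-Six1 and His-Eya2 (5X mix: 250 nM and 500 nM), glutathione donor and nickel acceptor beads; buffer 50 mM Tris pH 8.0, 300 mM NaCl, 1 mM TCEP; 1 h at 37 C in the dark.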
# PI4K2A block = PI4K2A (human) kinase inhibition | Q9BTU6 | purified PI4K2A, ADP-Glo luminescence, 1 h; hits give low values | activity change, negative = inhibition, % at 76.9 µM | 420,000 compounds, 0.13% hits | AID 1346378; in the data active means activity change below about -50%; inconclusive means mostly about -30% to -49%
# Target sequence (Q9BTU6 whole entry, looked up): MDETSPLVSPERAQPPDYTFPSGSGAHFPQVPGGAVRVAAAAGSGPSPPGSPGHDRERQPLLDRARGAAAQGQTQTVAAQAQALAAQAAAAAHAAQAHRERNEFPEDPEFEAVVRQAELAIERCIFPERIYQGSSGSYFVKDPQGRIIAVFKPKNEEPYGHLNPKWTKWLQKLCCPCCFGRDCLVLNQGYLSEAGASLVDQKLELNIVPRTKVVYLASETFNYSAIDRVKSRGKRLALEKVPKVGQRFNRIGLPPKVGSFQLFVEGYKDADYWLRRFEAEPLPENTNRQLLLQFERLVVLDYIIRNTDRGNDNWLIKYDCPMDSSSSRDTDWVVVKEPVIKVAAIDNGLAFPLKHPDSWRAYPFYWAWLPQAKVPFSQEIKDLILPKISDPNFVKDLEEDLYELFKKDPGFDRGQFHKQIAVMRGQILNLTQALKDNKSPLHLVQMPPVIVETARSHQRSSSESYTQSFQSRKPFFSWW
#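 Compounds are screened against recombinant PI4K2A using PI as substrate and ATP, the latter dispensed at 300 microM. Reactions run one hour at ambient temperature before ADP-Glo detection; full inhibition defined by wells lacking enzyme.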
# Numbers stand for hits; i = inactive; ? = inconclusive; nt = no result shown; [ ] = another dose, or the depositor's remark. Unless noted, no stated cut-off is given here; in the data, active means activity change below about -65%; inconclusive means mostly about -30% to -63%; inactive means weaker than that.
SMILES,CCT modulator,CtBP-E1A blk,Eya2 phos inh,Six1-Eya2 blk,PI4K2A block
Cc1cc(O)c2c(O)c3c(O)cccc3cc2c1,nt,nt,nt,nt,i
O=C(CSc1nnc(CNC(=O)c2ccco2)o1)Nc1ccc(F)cc1,i,i,i,i,i
CCOC(=O)C1C(=O)CC(C)(O)C(C(=O)OCC)C1c1ccc(OC)cc1 (configuration not stated),-32.3,i,nt,i,i
CCCNC(=O)c1cnc2sc(N3CCCCCC3)nn2c1=O,nt,nt,nt,nt,i
CN1CCC(N(Cc2cccs2)c2ccccc2)CC1,nt,nt,nt,nt,i
CCN(CC)c1ccc(/C=N/NC(=O)c2ccco2)c(O)c1,i,?,i,-65,i
Cc1oc(-c2ccccc2F)nc1CN1CCC(C(=O)NCCC2=CCCCC2)CC1,-51.7,i,i,i,i
Cn1c(Cc2cccs2)nnc1SCC(=O)Nc1ccc2c(c1)OCCO2,nt,nt,nt,nt,i
O=C(Nc1ccccc1C(F)(F)F)c1noc2c1CCCCC2,nt,nt,nt,nt,i
Cc1ccc(C2=NC(c3ccccc3)=Nc3ccc(Cl)cc3N2)cc1,nt,nt,nt,nt,i
CCCCCCCCN1C(=O)[C@@H](CC(=O)NCc2ccccc2)C[C@@]2(C(=O)OC)C1=C[C@H](C(C)C)O[C@@H]2C1CC1,nt,nt,nt,nt,i
CC1OC(CC(=O)O)CC2=C1C(=O)c1c(O)cccc1C2=O (configuration not stated),i,i,nt,-89,-59
O=C(COc1ccc([N+](=O)[O-])cc1)Nc1nc(-c2ccccn2)cs1,i,-92,i,-79,i
c1ccc(CN2CCN(CCCNc3ccc4nnc(-c5ccccc5)n4n3)CC2)cc1,i,i,i,-69,i
O=C(CN1C(=O)/C(=C/c2ccco2)SC1=S)Nc1ccc(O)c(C(=O)O)c1,i,nt,i,i,i
Cc1c(C(=O)Nc2nc3ccccc3[nH]2)oc2c(Cl)cccc12,-30,i,i,i,i
O=C(N/N=C/c1cc([N+](=O)[O-])ccc1O)c1cccc(N2CCCC2=O)c1,i,-93,i,-91,i
O=C(N/N=C/c1ccc(-c2ccccc2[N+](=O)[O-])o1)c1cncc(Br)c1,i,-66.2,i,-78.2,i
CCN(CC)c1ccc2cc(C=O)c(=O)oc2c1,i,i,nt,i,i
O=c1[nH]cnc2c1sc1nc3c(c(-c4ccc(Cl)cc4)c12)CCC3,i,-71,i,?,i
CCN(CC)c1ccc(Nc2cc3n(c(=O)n2)CCc2cc(OC)c(OC)cc2-3)cc1,i,-83.5,i,?,i
Cn1c(=O)c2c(nc(N3CCOCC3)n2Cc2ccccc2)n(C)c1=O,nt,nt,nt,nt,i
O=C(CSc1nnc(-c2cccnc2)o1)Nc1nccs1,i,?,i,-71.5,i
COC(=O)C1=C(C)NC(C)=C(C(=O)OCCN2CCN(C(c3ccccc3)c3ccccc3)CC2)C1c1cccc([N+](=O)[O-])c1 (configuration not stated),nt,nt,nt,nt,i
CC(=O)Nc1ccc(C(=O)Nc2nc(-c3cccnc3)cs2)cc1,i,i,i,i,i
SMILES,CCT modulator,CtBP-E1A blk,Eya2 phos inh,Six1-Eya2 blk,PI4K2A block
CN1/C(=C\C(=S)NC(=O)c2ccccc2Cl)C(C)(C)c2ccccc21,i,i,i,?,i
CCCCC(=O)NC(c1ccc(Cl)cc1Cl)c1ccc2cccnc2c1O (configuration not stated),i,?,i,i,i
Cc1cc(C(=O)N/N=C/c2cc(Br)ccc2OC(=O)c2ccccc2Cl)n[nH]1,i,i,i,?,i
CCCN(CCC)CCCNC(=O)c1sc2nc3n(c(=O)c2c1C)CCC3,nt,nt,nt,nt,i
Cc1c(C)c2c(C)nn(-c3ccccc3)c2[nH]c1=O,i,i,i,i,i
CC1=Nc2cc(C(=O)NCCc3ccc(Cl)cc3)ccc2Sc2c(C)ccc(C)c21,nt,nt,nt,nt,i
O=[N+]([O-])c1ccc(N=Nc2ccc(O)c3ccccc23)cc1,i,-70,nt,?,i
CCOC(=O)Oc1ccc(CCNC(=O)[C@H](CCSC)NC(C)=O)cc1OC(=O)OCC,nt,nt,nt,nt,i
O=C(CSc1nnc(CNC(=O)c2cccc(C(F)(F)F)c2)o1)NCC1CCCO1 (configuration not stated),i,i,i,i,i
C[C@@H](O[C@H]1OCCN(Cc2n[nH]c(=O)[nH]2)[C@H]1c1ccc(F)cc1)c1cc(C(F)(F)F)cc(C(F)(F)F)c1,nt,nt,nt,nt,i
CC(=O)N1c2c(cc(Br)cc2S(=O)(=O)Nc2c(C)n(C)n(-c3ccccc3)c2=O)CC1C (configuration not stated),-41.3,i,i,i,i
CCOc1ccc(C2=CC(c3cc(Br)ccc3F)n3ncnc3N2)cc1Cl (configuration not stated),nt,nt,nt,nt,i
N#C/C(C(N)=O)=c1/ccc2c(c1)N1C3=C(CCCC3)CC3CCCCC31N=2 (configuration not stated),-37,i,i,i,i
COc1ccc2cc3c(N)c(C(=O)NCc4ccco4)sc3nc2c1,i,i,i,i,-57
CC1CCN(C(=O)Cn2c(SCC(=O)Nc3ccc(F)cc3)nc3ccccc32)CC1,nt,nt,nt,nt,i
NNC(=O)c1oc2nc(-c3ccco3)cc(-c3ccco3)c2c1N,i,i,i,?,-57
COc1ccc(OCC(=O)N/N=C2\CCCc3ccccc32)cc1,i,i,i,i,i
Cc1cnc(C(=O)Nc2c(-c3ccccc3)[nH][nH]c2=O)cn1,nt,i,nt,i,?
O=C(c1cccc([N+](=O)[O-])c1)c1ccccn1,i,nt,i,i,i
O=C1/C(=C\c2ccco2)SC(=S)N1c1ccc(O)cc1,i,i,i,i,i
COc1cc(Br)cc(/C=N/N(CCO)C2=NS(=O)(=O)c3ccccc32)c1OC,i,?,i,i,i
CCN(CC)CCNc1ccc(CO)c2sc3ccccc3c(=O)c12,i,?,i,i,i
Oc1ccccc1-c1nc(NCc2ccco2)c2ccccc2n1,i,i,i,i,i
O=C(N/N=C/c1ccccc1O)c1cc[n+]([O-])cc1,i,-94,i,-78,i
Cc1cccc(OCc2nnc(SCC(=O)Nc3nccs3)o2)c1,i,-93.1,i,-94.4,i
SMILES,CCT modulator,CtBP-E1A blk,Eya2 phos inh,Six1-Eya2 blk,PI4K2A block
CC1CCc2nc3ccc(S(=O)(=O)N4CCC(C(=O)NCc5ccccc5Cl)CC4)cc3c(C(=O)O)c2C1 (configuration not stated),i,-66,i,-73,i
CCC(=O)N1CCC(C(=O)NC2CCCc3ccccc32)CC1 (configuration not stated),nt,nt,nt,nt,i
O=Cc1ccc2oc3nc4n(c(=O)c3c(=O)c2c1)CCCS4,i,?,i,?,-62
COc1ccc(NC(=O)Nc2cccc(NC(C)=O)c2)c(OC)c1,-43,i,i,i,i
C[C@@H]1Cn2cnc(C(=O)NCC(=O)OC(C)(C)C)c2C(=O)N1,i,i,nt,i,i
CC(C)CN(C(=O)CN1C(=O)NC2(CCc3ccccc32)C1=O)C1CCS(=O)(=O)C1 (configuration not stated),i,i,i,i,i
COc1ccc(CNC(=O)C2CCN(S(=O)(=O)c3ccc4nc5c(c(C(=O)O)c4c3)CC(C)CC5)CC2)cc1 (configuration not stated),i,-82,i,-73,i

# Compound activity as filed in PubChem.
